# Laboratory results: the supplement of paper PMC8728848
# The entries come from a sample that favours the strongest signals as a whole.
# B1: Gal 9 (Homo sapiens), O00182 (protein)
# chain: MAFSGSQAPYLSPAVPFSGTIQGGLQDGLQITVNGTVLSSSGTRFAVNFQTGFSGNDIAFHFNPRFEDGGYVVCNTRQNGSWGPEERKTHMPFQKGMPFDLCFLVQSSDFKVMVNGILFVQYFHRVPFHRVDTISVNGSVQLSYISFQNPRTVPVQPAFSTVPFSQPVCFPPRPRGRRQKPPGVWPANPAPITQTVIHTVQSAPGQMFSTPAIPPMMYPHPAYPMPFITTILGGLYPSKSILLSGTVLPSAQRFHINLCSGNHIAFHLNPRFDENAVVRNTQIDNSWGSEERSLPRKMPFVRGQSFSVWILCEAHCLKVAVDGQHLFEYYHRLRNLPTINRLEVGGDIQLTHVQT
# How the values were obtained:
# Assay in all cases: glycan array binding signal (z-score within array); higher = stronger binding
# Details in all cases: glycan notation: IUPAC condensed, linker removed
# [1] = target: Gal(b1-4)GlcNAc(b1-6)[Gal(b1-4)GlcNAc(b1-3)]GalNAc
# Outline: (§1)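 Columns mapping to the same glycan were averaged after glycan names were converted to IUPAC-condensed notation. The data come from 3228 arrays in the Consortium for Functional Glycomics database, limited to those with an available protein sequence. Binding is reported as a within-array Z-score averaged across arrays of one protein sequence and across linkers.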
# Gal3S(b1-3)GlcNAc = target: Gal3S(b1-3)GlcNAc
# Outline: as §1
# Gal3S(b1-4)Glc = target: Gal3S(b1-4)Glc
# Outline: as §1
# Gal3S(b1-4)GlcNAc6S = target: Gal3S(b1-4)GlcNAc6S
# Outline: as §1
# Gal6S(b1-4)Glc6S = target: Gal6S(b1-4)Glc6S
# Outline: as §1
# [2] = target: GalNAc(a1-3)GalNAc(a1-3)Gal(a1-4)Gal(b1-4)GlcNAc
# Outline: as §1
# [3] = target: GalNAc(b1-3)Gal(a1-4)Gal(b1-4)GlcNAc(b1-3)Gal(b1-4)Glc
# Outline: as §1
# [4] = target: GlcNAc(b1-2)[GlcNAc(b1-4)]Man(a1-3)[GlcNAc(b1-2)Man(a1-6)]Man(b1-4)GlcNAc(b1-4)GlcNAc
# Outline: as §1
# GlcNAc(b1-3)Gal = target: GlcNAc(b1-3)Gal
# Outline: as §1
# [5] = target: GlcNAc(b1-3)Gal(b1-4)GlcNAc(b1-3)Gal(b1-4)GlcNAc(b1-3)Gal(b1-4)GlcNAc(b1-3)Gal(b1-4)GlcNAc(b1-2)[GlcNAc(b1-3)Gal(b1-4)GlcNAc(b1-3)Gal(b1-4)GlcNAc(b1-3)Gal(b1-4)GlcNAc(b1-3)Gal(b1-4)GlcNAc(b1-6)]Man(a1-6)[GlcNAc(b1-3)Gal(b1-4)GlcNAc(b1-3)Gal(b1-4)GlcNAc(b1-3)Gal(b1-4)GlcNAc(b1-3)Gal(b1-4)GlcNAc(b1-2)Man(a1-3)]Man(b1-4)GlcNAc(b1-4)[Fuc(a1-6)]GlcNAc
# Outline: as §1
# Kdn(a2-3)Gal(b1-4)Glc = target: Kdn(a2-3)Gal(b1-4)Glc
# Outline: as §1
# [6] = target: Man(a1-2)Man(a1-3)[Man(a1-2)Man(a1-6)]Man(a1-6)[Man(a1-2)Man(a1-2)Man(a1-3)]Man
# Outline: as §1
# [7] = target: Man(a1-2)Man(a1-6)[Man(a1-3)]Man(a1-6)[Man(a1-2)Man(a1-2)Man(a1-3)]Man(b1-4)GlcNAc(b1-4)GlcNAc
# Outline: as §1
# [8] = target: Man(a1-3)[Man(a1-6)]Man(a1-6)[Man(a1-2)Man(a1-3)]Man(b1-4)GlcNAc(b1-4)GlcNAc
# Outline: as §1
# [9] = target: Neu5Ac(a2-3)Gal(b1-3)GlcNAc(b1-3)Gal(b1-4)GlcNAc
# Outline: as §1
# [10] = target: Neu5Ac(a2-3)Gal(b1-4)GlcNAc(b1-3)Gal(b1-4)GlcNAc(b1-3)Gal(b1-4)GlcNAc
# Outline: as §1
# [11] = target: Neu5Ac(a2-3)Gal(b1-4)GlcNAc(b1-3)GalNAc
# Outline: as §1
# [12] = target: Neu5Ac(a2-3)[GalNAc(b1-4)]Gal(b1-4)Glc
# Outline: as §1
# [13] = target: Neu5Ac(a2-6)Gal(b1-4)GlcNAc(b1-2)Man(a1-3)[GlcNAc(b1-2)Man(b1-4)GlcNAc(b1-2)Man(a1-6)]Man(b1-4)GlcNAc(b1-4)GlcNAc
# Outline: as §1
# [14] = target: Neu5Ac(a2-6)Gal(b1-4)GlcNAc(b1-2)Man(a1-3)[Neu5Ac(a2-3)Gal(b1-4)GlcNAc(b1-2)Man(a1-6)]Man(b1-4)GlcNAc(b1-4)GlcNAc
# Outline: as §1
# [15] = target: Neu5Ac(a2-6)Gal(b1-4)GlcNAc(b1-2)Man(a1-6)[GlcNAc(b1-2)Man(a1-3)]Man(b1-4)GlcNAc(b1-4)GlcNAc
# Outline: as §1
# [16] = target: Neu5Ac(a2-6)Gal(b1-4)GlcNAc(b1-3)Gal(b1-4)GlcNAc(b1-2)Man(a1-3)[Neu5Ac(a2-6)Gal(b1-4)GlcNAc(b1-3)Gal(b1-4)GlcNAc(b1-2)Man(a1-6)]GalNAc
# Outline: as §1
# [17] = target: Neu5Ac(a2-6)GalNAc(b1-4)GlcNAc6S
# Outline: as §1
# [18] = target: Neu5Ac(a2-6)GlcNAc(b1-4)GlcNAc(b1-4)GlcNAc
# Outline: as §1
# [19] = target: Neu5Gc(a2-8)Neu5Gc(a2-3)Gal(b1-4)GlcNAc(b1-3)Gal(b1-4)GlcNAc
# Outline: as §1
binder,measurement,setting,value
B1,glycan array binding signal (z-score),[1],-0.275
same,glycan array binding signal (z-score),Gal3S(b1-3)GlcNAc,0.996
same,glycan array binding signal (z-score),Gal3S(b1-4)Glc,-0.132
same,glycan array binding signal (z-score),Gal3S(b1-4)GlcNAc6S,4.06
same,glycan array binding signal (z-score),Gal6S(b1-4)Glc6S,-0.299
same,glycan array binding signal (z-score),[2],0.672
same,glycan array binding signal (z-score),[3],-0.036
same,glycan array binding signal (z-score),[4],-0.323
same,glycan array binding signal (z-score),GlcNAc(b1-3)Gal,-0.323
same,glycan array binding signal (z-score),[5],2.32
same,glycan array binding signal (z-score),Kdn(a2-3)Gal(b1-4)Glc,-0.315
same,glycan array binding signal (z-score),[6],-0.311
same,glycan array binding signal (z-score),[7],-0.321
same,glycan array binding signal (z-score),[8],-0.263
same,glycan array binding signal (z-score),[9],0.431
same,glycan array binding signal (z-score),[10],0.554
same,glycan array binding signal (z-score),[11],-0.265
same,glycan array binding signal (z-score),[12],-0.302
same,glycan array binding signal (z-score),[13],0.913
same,glycan array binding signal (z-score),[14],-0.259
same,glycan array binding signal (z-score),[15],-0.323
same,glycan array binding signal (z-score),[16],5.41
same,glycan array binding signal (z-score),[17],-0.291
same,glycan array binding signal (z-score),[18],-0.318
same,glycan array binding signal (z-score),[19],-0.282
